Shown are actives, neighbours in structure and some others; about 5.3% of the full set was active somewhere.
Vaccinia Venus = qHTS for Stage-Specific Inhibitors of Vaccinia Orthopoxvirus: Venus Reporter Primary qHTS; AID 720580, 2013; Vaccinia virus Venus reporter expression, fluorescence; 0.46% of 330,000 active; Potency, µM (top dose mostly 36.5 µM), hits mostly inhibitors; calls by dose curve; tested in A549 cells; further: nearly all actives have a fitted effect of over 30% in size
MARV entry inh = qHTS for inhibitors of binding or entry into cells for Marburg Virus | Marburg virus pseudotyped entry inhibition, cell reporter | Potency, µM (highest dose often 37.8 µM), usual class: inhibitors | 1.8% of 300,000 active; calls by dose curve; tested in HEK293 cells
Vaccinia mCherry = qHTS for Stage-Specific Inhibitors of Vaccinia Orthopoxvirus: mCherry Reporter Primary qHTS; 0.63% of 310,000 active; Vaccinia virus mCherry reporter infection, fluorescence; Potency, µM (top dose mostly 36.5 µM), usual class: inhibitors; calls by dose curve; tested in A549 cells; further: nearly all actives have a fitted effect of over 35% in size
FMDV antiviral = High Throughput Screening for Foot and Mouth Disease Virus Antivirals; 1.2% of 410,000 active; Potency, µM (top dose mostly 57.9 µM), usual class: inhibitors; FMDV antiviral cell-based qHTS; calls by dose curve; tested in HEK293T cells; further: read-out not given here; nearly all actives have a fitted effect of over 45% in size
HCV inhibitor = qHTS Assay for Inhibitors of Hepatitis C Virus (HCV); Potency, µM (titrated, usually from 41.8 µM), usual class: inhibitors; Huh7.5.1 HCVcc-Cre infection, luciferase reporter, 44 h; 3.4% of 340,000 active; active means well fitted inhibition curve with a large enough effect; inconclusive means small, poorly fitted or top-dose-only effect, or another doubt; inactive means no such curve, though single readings can be large or run the other way
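Reporter virus HCVcc-Cre (~0.5 moi) infects cells exposed to compound; seeding density 1,000 cells/well with 4 h settling beforehand. Luminescence, 15 sec read, taken 44 h post-infection following a 15 min RT substrate incubation.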
LASV entry inh = qHTS for Inhibitors of binding or entry into cells for Lassa Virus; Potency, µM (titrated, usually from 37.9 µM), usual class: inhibitors; 1.2% of 300,000 active; AID 540256, 2011; Lassa virus pseudotype entry inhibition, cell reporter; calls by dose curve; tested in HEK293 cells; further: nearly all actives have a fitted effect of over 50% in size
Each line names hits and unclear results; the compound was inactive in the other large screens.

Cc1cc(NC(=O)CCC(=O)N(Cc2ccco2)C2(C(=O)NC3CCCC3)CCC(C)CC2)no1 (centres undefined)	HCV inhibitor 14µM (no result: LASV entry inh)
C=C1C(=O)O[C@H]2C[C@@H](C)[C@@H]3C=CC(=O)[C@@]3(C)C[C@H]12	Vaccinia Venus inconclusive, Vaccinia mCherry inconclusive, FMDV antiviral 25µM (no result: MARV entry inh, LASV entry inh)
Cc1ccc(-n2nnnc2-c2cnc(-c3cccnc3)nc2C(F)(F)F)cc1	FMDV antiviral 22µM, HCV inhibitor 10µM, LASV entry inh inconclusive (no result: Vaccinia Venus, Vaccinia mCherry)
O=c1cc(-c2ccc(O)cc2)oc2c1ccc1ccccc12	none (no result: Vaccinia Venus, MARV entry inh, Vaccinia mCherry, LASV entry inh)
CCCC(=O)NC(c1ccccc1OC)c1ccc2cccnc2c1O (centres undefined)	Vaccinia Venus inconclusive, MARV entry inh inconclusive, Vaccinia mCherry 10µM, HCV inhibitor 3.5µM, LASV entry inh inconclusive
Cc1nn(-c2ccccc2)c(C)c1/C=N/NC(=O)CSc1nc2ccccc2c(=O)n1-c1ccc(Br)cc1	MARV entry inh inconclusive, HCV inhibitor inconclusive
CCOC(=O)c1c(C)oc2ncnc(N3CCN(c4cccc(Cl)c4)CC3)c12	FMDV antiviral 28µM (no result: HCV inhibitor)
CC(C)C(=O)NCCc1nc2ccccc2n1CCCOc1ccc(Cl)cc1	Vaccinia Venus inconclusive, MARV entry inh inconclusive, Vaccinia mCherry inconclusive, FMDV antiviral inconclusive, LASV entry inh inconclusive
O=C1C(NS(=O)(=O)c2ccccc2)=C(N2CCN(c3ccc(F)cc3)CC2)C(=O)c2ccccc21	Vaccinia Venus inconclusive, Vaccinia mCherry 0.32µM (no result: MARV entry inh, LASV entry inh)
O=C(NCC(c1cccnc1)N1CCN(c2ccccc2F)CC1)c1ccc(F)cc1 (centres undefined)	FMDV antiviral inconclusive (no result: MARV entry inh, HCV inhibitor)
CC(C)N1CCN(C(=O)c2ccc(OC3CCN(CCc4ccccc4)CC3)cc2)CC1	MARV entry inh 11.2µM, HCV inhibitor inconclusive
COc1ccc(CN(C(=O)c2snc(C(N)=O)c2N)C(C(=O)NC2CCCC2)c2ccc(OC)c(OC)c2)cc1 (centres undefined)	none
COc1ccc(/C(N)=N/OC(=O)c2cccc([N+](=O)[O-])c2)cc1OC	MARV entry inh inconclusive
O=C(c1cccc(-c2ccco2)c1)N1CCCC(N2CCN(c3ccc(F)cc3)CC2)C1 (centres undefined)	FMDV antiviral 35µM, HCV inhibitor inconclusive, LASV entry inh inconclusive
CCN(C(=O)Cn1nc2c3cc(F)ccc3n(Cc3cccc(C)c3)cc-2c1=O)c1cccc(C)c1	none (no result: MARV entry inh, HCV inhibitor)
Cc1ccc(S(=O)(=O)NC(C)(C)C)cc1C(=O)OC(C)C(=O)NC1CC1 (centres undefined)	none
O=C(c1ccoc1)N1CCCC(N2CCN(c3ccc(F)cc3)CC2)C1 (centres undefined)	none (no result: Vaccinia Venus, MARV entry inh, Vaccinia mCherry, LASV entry inh)
C=C1C(=O)OC2CC1C(O)CC(C)=CCCC(C)=CC(O)CC2C (centres undefined)	Vaccinia Venus 11µM, MARV entry inh 4µM, Vaccinia mCherry inconclusive, FMDV antiviral 7.9µM, HCV inhibitor 7.1µM, LASV entry inh inconclusive
Cc1cc(N2CCCCC2)nc2ccc(NC(=O)c3ccc(Br)o3)cc12	MARV entry inh inconclusive, Vaccinia mCherry inconclusive, FMDV antiviral 40µM, HCV inhibitor 4µM, LASV entry inh inconclusive
CCOC(=O)c1cc(NC(=O)c2ccccc2)c(=O)n2c1oc1ccccc12	Vaccinia Venus 7.9µM, Vaccinia mCherry 10µM (no result: MARV entry inh, LASV entry inh)
O=C(N/N=C/c1ccccn1)c1c[nH]c2ccccc12	MARV entry inh inconclusive, LASV entry inh inconclusive
CC(C)CC(=O)NN(C)c1nc(-c2ccccc2)nnc1C(F)(F)F	LASV entry inh inconclusive
Cc1ccccc1-n1c(SCC(=O)N/N=C/c2c(C)nn(-c3ccccc3)c2C)nc2ccccc2c1=O	Vaccinia Venus inconclusive, MARV entry inh 7.3µM, HCV inhibitor inconclusive, LASV entry inh inconclusive
NC(=O)c1nsc(C(=O)N(c2ccccc2F)C(C(=O)NCc2ccc(F)cc2)c2ccc(O)cc2)c1N (centres undefined)	MARV entry inh inconclusive, HCV inhibitor 3.5µM, LASV entry inh inconclusive
Cc1ccc(-n2nnnc2SCC(=O)c2cc(C)n(-c3cc(C)on3)c2C)c(C)c1	Vaccinia mCherry inconclusive, HCV inhibitor inconclusive, LASV entry inh 1.5µM (no result: FMDV antiviral)
COc1cccc(-n2c(=O)c3cc(OC)c(OC)cc3n(CC(=O)Nc3ccc(F)cc3)c2=O)c1	none (no result: HCV inhibitor)
Cc1ccc(NC(=O)CCC(=O)N/N=C/c2ccccc2O)cc1	none (no result: Vaccinia Venus, MARV entry inh, Vaccinia mCherry, LASV entry inh)
Cc1ccc(S(=O)(=O)Nc2ccc(NC(=O)Nc3cccc(C(F)(F)F)c3)cc2)cc1	Vaccinia Venus inconclusive, MARV entry inh inconclusive, Vaccinia mCherry 11µM, FMDV antiviral inconclusive, HCV inhibitor inconclusive, LASV entry inh inconclusive
CCN(CC)C(=O)c1ccc(S(=O)(=O)N2CCC(c3nc4ccccc4s3)CC2)cc1	Vaccinia Venus inconclusive, MARV entry inh inconclusive, HCV inhibitor 2.5µM, LASV entry inh inconclusive (no result: FMDV antiviral)
Oc1c(Cl)cc(Cl)c2cccnc12	Vaccinia Venus inconclusive, FMDV antiviral inconclusive (no result: MARV entry inh, LASV entry inh)
Cc1cccc(NC(=O)c2ccc3oc(=O)c(S(=O)(=O)c4ccc(F)cc4)cc3c2)c1C	FMDV antiviral 32µM (no result: HCV inhibitor)
Cc1ccc(Cl)cc1N1CCN(CC(=O)Nc2ccc(CN3CCCCC3)cc2)CC1	MARV entry inh inconclusive, FMDV antiviral inconclusive, HCV inhibitor 8.9µM, LASV entry inh inconclusive
CCc1ccc(CN2CCc3nc(Nc4ccc5c(c4)OCCO5)ncc3C2)cc1	none (no result: MARV entry inh, HCV inhibitor)
COCCCNC(=O)N1c2ccccc2Sc2ccccc21	none
CC(C)COCc1ccc(O)c2ncccc12	Vaccinia Venus inconclusive, MARV entry inh inconclusive, Vaccinia mCherry 10µM, HCV inhibitor 2.8µM, LASV entry inh inconclusive
CN(C)c1ccc(CNC(=O)C2CCN(S(=O)(=O)c3cn(C)cn3)CC2)cc1	none (no result: MARV entry inh, HCV inhibitor)
Cc1oc(-c2ccccc2NC(=O)C2CCC2)nc1CNC(=O)c1c(F)ccc(F)c1F	none (no result: MARV entry inh, HCV inhibitor, LASV entry inh)
COc1ccc(-c2ccc(SCC(=O)NC3CCCCC3)nn2)cc1OC	none (no result: LASV entry inh)
CC(=O)c1cccc(OCC(O)CNCC2COc3ccccc3O2)c1 (centres undefined)	none
C=C1C(=O)O[C@H]2[C@H]1[C@H](OC(=O)CC(=O)O[C@@H]1C[C@@H](C)[C@@H]3C=CC(=O)[C@@]3(C)[C@H]3OC(=O)C(=C)[C@H]13)C[C@@H](C)[C@H]1C=CC(=O)[C@]12C	Vaccinia mCherry inconclusive, HCV inhibitor inconclusive (no result: MARV entry inh, LASV entry inh)
Cc1ccc(S(=O)(=O)CC(C)(O)C(=O)Nc2cccc(C(F)(F)F)c2)cc1 (centres undefined)	none (no result: Vaccinia Venus, Vaccinia mCherry)
O=C(c1ccc(COc2ccccc2Br)o1)N1N=C(C(F)F)CC1(O)C(F)F (centres undefined)	Vaccinia Venus inconclusive, MARV entry inh 7.08µM
CCOC(=O)c1[nH]c2ccc(OC)cc2c1NC(=O)CCN1CCC[C@@H](C)C1	none (no result: Vaccinia Venus, Vaccinia mCherry, FMDV antiviral, HCV inhibitor, LASV entry inh)
COc1cccc(C2(CC(=O)N3CCN(c4ccccc4O)CC3)CC(=O)N(C3CCCC3)C2=O)c1 (centres undefined)	none (no result: MARV entry inh, HCV inhibitor, LASV entry inh)
COc1ccc(CCCC2=NC3C=CC=CC3=N2)cc1 (centres undefined)	none (no result: Vaccinia Venus, Vaccinia mCherry, FMDV antiviral, HCV inhibitor, LASV entry inh)

Source: PubChem BioAssay
